Columns and labels:
Assay in all cases: PBM binding z-score (relative to random genomic background probes); higher = stronger binding; sequences stand for … in GC…GCGATTGACAGCGTAGAATGAAGG
[1] = system: RARb homodimer (NR concentration 270 nM)
Procedure, shortened: (§1)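 Random background probes are the reference for binding z-scores. These scores derive from regression-normalized fluorescence on custom Agilent 4×180K protein-binding microarrays incubated 1 h with ligand-free nuclear receptor dimers. Binding was detected with antibodies against each partner (one per run).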

[2] = system: RARg:RXRa (NR concentration 270 nM, RXRa partner concentration 90 nM)
Procedure, shortened: as §1

[3] = system: RARg homodimer (NR concentration 270 nM)
Procedure, shortened: as §1

[4] = system: RXRa DBDmut IVT, anti-RXR (DBD mutation: RXRa K156A/R161A, NR concentration 90 nM)
Procedure, shortened: as §1

[5] = system: RXRa homodimer (NR concentration 180 nM)
Procedure, shortened: as §1

[6] = system: THRa:RXRa (NR concentration 90 nM, RXRa partner concentration 90 nM)
Procedure, shortened: as §1

[7] = system: THRa homodimer (NR concentration 90 nM)
Procedure, shortened: as §1

[8] = system: VDR homodimer (NR concentration 270 nM)
Procedure, shortened: as §1

[9] = system: VDR:RXRa (NR concentration 270 nM, RXRa partner concentration 90 nM)
Procedure, shortened: as §1

Sequence | PBM binding z-score [1] | PBM binding z-score [2] | PBM binding z-score [3] | PBM binding z-score [4] | PBM binding z-score [5] | PBM binding z-score [6] | PBM binding z-score [7] | PBM binding z-score [8] | PBM binding z-score [9]
CGAACTTGGTCAAAGGACAGTGAAAGGCGACGTA | 1.3 | 1.24 | 1.69 | -0.0652 | 0.736 | 0.657 | -0.391 | -0.0452 | 
TTGAGTAGGTTACGGGGGCATTCAGGGATGAAGA | 2.59 | 3.71 | 3.05 | 2.36 | 3.3 | 3.83 | 2.02 | 4.22 | 
CCGAGTAGGTTACGAGGGGGCATCCAGTGCGAAT | 2.11 | 2.95 | 2.31 | 0.736 | 2.02 | 3.7 | 0.756 | 2.87 | 
ATATGTAGGTCAGGGTCATTCAGAAAGTAGGGAA | 4.5 | 5.21 | 5.33 | 2.58 | 5.76 | 4 | 2.37 | 4.27 | 
CCTAGCCGGCCAATCTGGGTCACTCAAGGCTTGA | 2.25 | 1.14 | 1.24 | -0.259 | 0.623 | 3.15 | 0.859 | 0.329 | 
CCGAGTAGGTCACGAGGGGGCATTCAGTGCGAAT | 4.35 | 6.3 | 6.32 | 2.29 | 5.11 | 4.54 | 0.959 | 3.61 | 
CAAACTAGGTCACAGAGGTCGAAGTCCGTGCGTA | 4.46 | 5.11 | 5.68 | 2.1 | 4.51 | 4.03 | 2 | 3.88 | 
CCGAGTAGGTTACGATGGGGCATTCAGTGCGAAT | 0.657 | 0.828 | 0.851 | 0.0778 | 0.63 | 1.08 | -0.789 | 0.231 | 
TCGAGTAGGTTACGGGGGCGTTCAGGGATGAAGA | 1.66 | 2.9 | 1.99 | 1.4 | 2.05 | 3.24 | 1.34 | 3.52 | 
CGAACTAGGTCAGAACAGGACAGTTAAGGATGAT | 2.09 | 2.45 | 3.49 | 0.671 | 1.3 | 3.48 | 0.637 | 0.142 | 
CTATGTACGTTAAGGGGGTCATTCAGTTTGAAAG | 3.65 | 4.57 | 3.69 | 2.99 | 5.04 | 3.86 | 2.71 | 5.96 | 
AGTCAAAGTTCACTAGGCAACGTAAGATTCAGCT | 3.63 | 4.84 | 5.8 | 4.16 | 3.89 | 1.4 | -0.365 | 3.61 | 
CCGAGTAGGTTACGAGGGAGCATTCAGTGCGAAT | 0.337 | 0.625 | 0.53 | 0.00513 | 0.6 | 0.829 | -0.661 | -0.171 | 
CGAACTAGGTCAAAGTACAGTGAAAGGCGACGTA | 2.8 | 4.13 | 4.62 | 2 | 3.1 | 2.57 | 0.294 | 0.766 | 
CGGACTAGGTCACCAGGACAGTGAAGAGGTTGGA | 3.18 | 4.13 | 5.61 | 1 | 3.39 | 3.14 | 2.14 | 0.337 | 
ATCGAAAGGTCGAAGGTGACTATACCCACCCGAA | 2.48 | 4.16 | 3.63 | 1.17 | 4.99 | 2.33 | 0.209 | 0.592 | 
CGTCAAAGCTCAACTAAGGTAACGTAAAGCACGC | 0.161 | 0.118 | 0.236 | 0.155 | -0.0326 | 3.64 | 1.57 | -0.205 | 
TATTGTAGATCAAAGGTTAAGAAAGCCGAAGCCT | 1.38 | 2.06 | 1.28 | -0.592 |  | 1.37 | -0.344 | 0.214 | 1.54
CCCACTGGGCCATTCAGAGGTCATTGATCATATG | 4.3 | 4.48 | 3.31 | 0.382 |  | 3.43 | 1.52 | 3.25 | 
CCTACTGGGCCAAAAAGGTAATTGATGCCGATAA | -0.363 | 0.0737 | -0.0665 | -0.561 |  | 0.109 | -0.602 | -0.646 | -0.157
CAAACTAGGTCACAGAGGTCAAAGTTCGTGCGTA | 5.64 | 7.52 | 7.81 | 3.36 |  | 4.93 | 3.18 | 7.28 | 
TGAATGAGGTCAAAGATCAGGGAACGTGGCGTCG | 3.65 | 6.3 | 6.16 | 4.12 |  | 4.33 | 3.06 | 4.68 | 
ATCGAACGGTCGACGAGGTGAGTATACACCGTTT | 0.461 | 0.635 | 1.21 | -0.546 |  | 1.26 | 0.292 | -0.356 | 
TCATATAGGTAAAAGGTCAAAGTCGGTGTGGTAA | 4.74 | 6.62 | 5.95 | 2.5 |  | 3.85 | 1.47 | 3.09 | 
CTCGAAAGGGCGTGCTCAGGTGAGTATACCAAAC | 0.741 | 0.917 | 0.829 | 0.316 |  | 2.23 | 0.261 | -0.046 | -0.0475
CTTAGTTGGTCAAGGTCACACACGCTATAGGTAC | 4.53 | 4.9 | 5.2 | 2.05 |  | 4.43 | 4.65 | 3.96 | 4.52
AGTCAAAGTTCATCTAGGTAACGAAAGATATGCT | 3.88 | 5.82 | 6.19 | 4.79 |  | 3.24 | 0.383 | 5.04 | 
CGAACTAAGTCAAAGGACAGTGAAAGGCGACGTA | 1.11 | 0.597 | 1.1 | 0.0633 |  | 0.219 | -0.0369 | -0.13 | 
ACTAGTTGGTCAGCTGAGGTCACACACAATTCGG | 4.52 | 4.26 | 4.51 | 1.35 |  | 5.14 | 4.99 | 3.54 | 

Source: the supplement of paper PMC6555819
